Glyco luc inh: increase of ERlucT glycosylation luciferase signal, primary screen, N-linked glycosylation inhibitor project, D54 ERlucT cells, luminescence, set 2. D54 ERlucT glycosylation luciferase reporter, 24 h; percent of 100 nM tunicamycin response. 360,000 compounds, 0.23% hits. reporter increase, % at 12.5 µM. AID 588692, 2011;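 active means mean luciferase reporter signal, scaled so untreated is 0 and the glycosylation-blocking control 100, at or above a set limit in every replicate; inconclusive means mean reaches the limit but not every replicate does; inactive means mean below the limit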;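 further: luciferase carries N-glycosylation sites so blocking glycosylation raises the light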
MITF act: activators of MITF-driven TRPM1 promoter reporter, primary screen, cell-based, SK-MEL-5, luciferase, single point; SK-MEL-5 TRPM1-promoter luciferase, 24 h; % of positive control, neutral wells = 0; activation, % at 12.5 µM; 300,000 compounds, 0.75% hits;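 active means mean activation of at least 80% with every replicate also reaching 80%; inconclusive means mean reaches 80% but some replicate falls short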
PvdQ acylase: P. aeruginosa PvdQ acylase inhibitors, primary screen, biochemical, fluorescence, plate reader and imaging, single point; purified PvdQ acylase; inhibition, % at 10 µM; 340,000 compounds, 0.063% hits; AID 488965, 2010; in the data active means inhibition above about 30%, passing the limit was not always enough; inconclusive means no clear call, values can overlap the other calls
esBAF inh: Bmi1 luciferase reporter increase in mESCs, primary screen, esBAF inhibitor project, mouse ES cells, Bmi1 luciferase knock-in, single point; 24 h; 100% = twice the neutral-well signal; reporter increase, % at 12.5 µM; 350,000 compounds, 2% hits; AID 602393, 2012; in the data active means activation above about 40%; inconclusive means no clear call, values can overlap the other calls;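 further: a rise in the Bmi1 reporter signal indicates esBAF inhibition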
Vif imaging: HIV Vif self-association inhibitors, primary screen, imaging, HEK293T, single point; HEK293T cells, Vif self-association by quenched fluorescence, 24 h; inhibition, % at 7.49 µM; 340,000 compounds, 0.35% hits; AID 602346, 2012; in the data active means inhibition above about 50%, passing the limit was not always enough; inconclusive means no clear call, values can overlap the other calls; inactive means below about 31%
Wnt bcat act: Wnt/beta-catenin pathway activators, primary screen, cell-based, plate reader, single point; 300,000 compounds, 1.2% hits; Wnt/beta-catenin reporter cell assay, activator; activation, % at 9.35 µM; in the data active means activation above about 30%, passing the limit was not always enough; inconclusive means no clear call, values can overlap the other calls
Of the large screens only hits and unclear results are named; the others gave an inactive call. Sampled rows, rich in hits. Any-hit rate of the full collection: about 2.9%.

COc1ccc2cc3c(N)c(C(=O)NCc4ccco4)sc3nc2c1	esBAF inh 72.3 (no result: Wnt bcat act)
C[C@H]1CN([C@@H](C)CO)C(=O)c2cc(-c3cccnc3)cnc2O[C@H]1CN(C)C(=O)C1CCCCC1	none (no result: Glyco luc inh, MITF act, PvdQ acylase, Vif imaging, Wnt bcat act)
COc1ccc(NC(=O)Nc2ccc3c(c2)C(=O)N([C@@H](C)CO)C[C@@H](C)[C@H](CN(C)C(=O)Nc2ccccc2)O3)cc1	none (no result: Glyco luc inh, MITF act, PvdQ acylase, Vif imaging, Wnt bcat act)
COc1cc(-c2nnc(-c3cccs3)o2)cc(OC)c1OC	none (no result: Wnt bcat act)
COc1ccc(Cl)c(-c2cc(C(=O)NCc3ccc(C(F)(F)F)cc3)[nH]n2)c1	none (no result: MITF act, PvdQ acylase)
C[C@@H]1CN([C@@H](C)CO)C(=O)Cc2cc(NC(=O)NC3CCCCC3)ccc2O[C@H]1CN(C)CC1CC1	none (no result: Glyco luc inh, MITF act, PvdQ acylase, Vif imaging, Wnt bcat act)
Oc1ccc(Cl)cc1C1=NNC(c2cccs2)C1 (stereo not given)	PvdQ acylase 34, esBAF inh inconclusive, Wnt bcat act inconclusive
C#CCN(C(=O)C1CCC(=O)N(CCc2cccc(F)c2)C1)C1CCCCC1 (stereo not given)	Wnt bcat act 33 (no result: MITF act, PvdQ acylase, esBAF inh)
Cc1cccc2sc(NC(=O)c3cc(S(=O)(=O)N(C)C)ccc3N3CCCC3)nc12	Glyco luc inh 87
COCC(=O)Nc1ccc2c(c1)C(=O)N(C)[C@@H]1CC[C@H](CC(=O)Nc3ccccc3)O[C@H]1CO2	none (no result: Glyco luc inh, MITF act, PvdQ acylase, Vif imaging, Wnt bcat act)
C=CCCCOc1ccc(C(=O)O)cc1	Vif imaging 58 (no result: Wnt bcat act)
CCc1cc2c(=O)c(-c3nc4ccccc4[nH]3)coc2cc1OC(=O)N1CCOCC1	esBAF inh 68
CC(=O)Nc1ccn(-c2ccccc2)n1	none (no result: MITF act)
O=C(CNc1ccccc1F)Nc1cccc2ccccc12	esBAF inh 63.8
COc1cccc(C#Cc2cnc3c(c2)C(=O)N([C@H](C)CO)C[C@H](C)[C@@H](CN(C)C)O3)c1	none (no result: Glyco luc inh, MITF act, PvdQ acylase, Vif imaging, Wnt bcat act)
COc1ccc(CN(C)C[C@H]2OCCCC[C@H](C)Oc3ccc(NC(=O)C4CCCCC4)cc3C(=O)N([C@@H](C)CO)C[C@H]2C)cc1	none (no result: Glyco luc inh, MITF act, PvdQ acylase, Vif imaging, Wnt bcat act)
C[C@@H]1NC(=O)OC1c1ccco1 (stereo not given in full)	none
Cc1noc(C)c1NC(=O)N1C[C@@H](O)COC[C@@H]2O[C@H](CC(=O)N3CCc4ccccc4C3)CC[C@H]21	none (no result: Glyco luc inh, MITF act, PvdQ acylase, Vif imaging, Wnt bcat act)
Cc1ccc(-c2c(C)sc(=NC(=O)c3ccco3)n2C)cc1	MITF act 100.2, esBAF inh 56.8 (no result: Wnt bcat act)
CC(=O)c1ccc(NC(=O)c2ccc3nc(C)sc3c2)cc1	esBAF inh 49 (no result: MITF act)
COc1ccc(/C=C/c2nc3ccccc3n2Cc2ccccc2OC)cc1	none (no result: esBAF inh)
O=C(C[C@H]1CC[C@H](NC(=O)Nc2cc(F)ccc2F)[C@H](CO)O1)Nc1ccccc1	none (no result: Glyco luc inh, MITF act, PvdQ acylase, Vif imaging, Wnt bcat act)
O=C(c1cccc(Cl)c1)N1CCC2(CC1)NCCc1[nH]cnc12	Vif imaging 52
Cc1noc(C)c1S(=O)(=O)N(C)C[C@H]1Oc2ccc(NC(=O)Nc3ccc4c(c3)OCO4)cc2CC(=O)N([C@@H](C)CO)C[C@H]1C	none (no result: Glyco luc inh, MITF act, PvdQ acylase, Vif imaging, Wnt bcat act)
Cc1cc(C(=O)Nc2ccc3c(c2)C(=O)N(C)[C@H]2CC[C@@H](CC(=O)NCc4ccc(-c5ccccc5)cc4)O[C@H]2CO3)no1	none (no result: Glyco luc inh, MITF act, PvdQ acylase, Vif imaging, Wnt bcat act)
COc1ccc(C(=O)Nc2nc3ccccc3s2)cc1OC	esBAF inh 78
C/C(=N\OC(=O)c1cccc(C(F)(F)F)c1)c1sc(-c2ccccc2)nc1C	MITF act inconclusive, esBAF inh 76.9 (no result: Vif imaging, Wnt bcat act)
CCOC(=O)c1c(C)[nH]c(C(=O)OCC(=O)Nc2cc(C)ccc2OC)c1C	none (no result: Wnt bcat act)
CCOC(=O)c1c(NC(C)=O)sc2c(OCCN(CC)CC)c(Br)ccc12	Glyco luc inh 85 (no result: esBAF inh)
CCNC(=O)[C@H]1[C@H](CO)[C@H]2Cn3c(ccc(C4=CCCCC4)c3=O)[C@@H]1N2Cc1ccncc1	none (no result: Glyco luc inh, MITF act, PvdQ acylase, Vif imaging, Wnt bcat act)
CS(=O)(=O)Nc1ccc2c(c1)[C@@H]1C[C@H](CC(=O)NCC3CC3)O[C@@H](CO)[C@@H]1O2	none (no result: Glyco luc inh, MITF act, PvdQ acylase, Vif imaging, Wnt bcat act)
O=C(Nc1ccc(NC(=O)C2CCCCC2)nc1)c1ccccn1	MITF act 94, esBAF inh 47, Wnt bcat act inconclusive
O=C(Nc1nc(-c2cccs2)cs1)c1ccc(Cl)s1	none
CCC(=O)Nc1nnc(/C=C/c2ccccc2)s1	esBAF inh 61
CCn1c(CSc2nc3ccccc3n2C)nc2ccccc21	none
O=C(NCCc1cccs1)C1CCC(=O)N(CCc2cccc(F)c2)C1 (stereo not given)	none
COc1cccc(/C=C2\CCC(C3CCCC3)C2=O)c1OC (stereo not given)	esBAF inh 67
C[C@H]1CN([C@@H](C)CO)C(=O)c2cc(NC(=O)C3CCCCC3)ccc2O[C@@H]1CN(C)S(=O)(=O)c1cn(C)cn1	none (no result: Glyco luc inh, MITF act, PvdQ acylase, Vif imaging, Wnt bcat act)
CC(=O)c1c(C)[nH]c(C(=O)OCc2ccccc2)c1C	esBAF inh 40
CCOC(=O)C1(NC(=O)C2(NC(=O)CN3C(=O)c4ccccc4C3=O)CCCC2)CCCC1	Wnt bcat act 47.3
COCC(=O)N(C)C[C@H]1Oc2cc(C#CCN(C)C)ccc2S(=O)(=O)N([C@@H](C)CO)C[C@H]1C	none (no result: Glyco luc inh, MITF act, PvdQ acylase, Vif imaging, Wnt bcat act)
Cc1ccc(C(=O)NC(CCc2ccccc2)C(=O)O)cc1 (stereo not given)	Vif imaging 118
CC(=O)c1sc(N/N=C\c2ccc(Br)cc2)nc1C	MITF act 118.6 (no result: esBAF inh)
CCCCn1nc2cc(C(=O)NCC3CC3)ccc2c1OCC	none
O=C(C[C@@H]1C[C@@H]2c3cc(NC(=O)C4CCOCC4)ccc3O[C@@H]2[C@H](CO)O1)NCc1ccccc1F	none (no result: Glyco luc inh, MITF act, PvdQ acylase, Vif imaging, Wnt bcat act)
Fc1ccc2c(Cl)c(-c3nnc(-c4cccs4)o3)sc2c1	Wnt bcat act 44.0 (no result: MITF act)
O=C(C[C@H]1CC[C@H](NC(=O)Nc2ccc3c(c2)OCO3)[C@H](CO)O1)NCc1ccc(F)cc1	none (no result: Glyco luc inh, MITF act, PvdQ acylase, Vif imaging, Wnt bcat act)
CC=Cc1ccc2n(c1=O)C[C@H]1[C@H](CO)[C@@H](C(=O)NCCC)N(Cc3cccnc3)[C@@H]21 (mixture of isomers)	none (no result: Glyco luc inh, MITF act, PvdQ acylase, Vif imaging, Wnt bcat act)
O=C(Nc1ccc(N2CCOCC2)nc1)c1ccc(C(F)(F)F)cc1	none (no result: esBAF inh)
CC(C)NC(=O)Nc1ccc2c(c1)C(=O)N([C@@H](C)CO)C[C@@H](C)[C@@H](CN(C)Cc1ccc(Oc3ccccc3)cc1)O2	none (no result: Glyco luc inh, MITF act, PvdQ acylase, Vif imaging, Wnt bcat act)
O=C(C[C@H]1CC[C@H]2[C@@H](COC[C@@H](O)CN2Cc2cc(F)ccc2F)O1)NCc1ccc(Oc2ccccc2)cc1	none (no result: Glyco luc inh, MITF act, PvdQ acylase, Vif imaging, Wnt bcat act)
Cc1ccc(S(=O)(=O)Nc2ccc3c(c2)C(=O)N([C@@H](C)CO)C[C@H](C)[C@H](CN(C)Cc2ccc(C(=O)O)cc2)OCCCC[C@H](C)O3)cc1	none (no result: Glyco luc inh, MITF act, PvdQ acylase, Vif imaging, Wnt bcat act)
Cn1c(=O)c2cn3c(c2n(C)c1=O)C(c1ccccc1)CC(c1ccccc1)=N3 (stereo not given)	esBAF inh 77.3
O=C(O)c1ccccc1SCc1cn2cc(Cl)ccc2n1	Wnt bcat act 43 (no result: esBAF inh)
COc1cc2c(cc1OC)C1CCc3cc4c(cc3C1N=C2)OCO4 (stereo not given)	Wnt bcat act 51 (no result: MITF act, PvdQ acylase, Vif imaging)
COc1ccc(/C=N/n2cncn2)cc1Cn1cc([N+](=O)[O-])cn1	none (no result: MITF act, PvdQ acylase, esBAF inh)
CCS(=O)(=O)N1CCCC(c2nc(-c3cccc(OC)c3)no2)C1 (stereo not given)	esBAF inh 67 (no result: Vif imaging)
O=S(=O)([N-]c1nc2ccccc2nc1-n1cc[n+](Cc2ccccc2)c1)c1ccc(Cl)cc1	Glyco luc inh 46.5 (no result: MITF act, esBAF inh)

Source: PubChem (Broad Institute)
